Data as given in PubChem BioAssay.
Values without a mark were called inactive. The source made the active and inactive calls. No stated cut-off is given here; in the data, active means fold change permeability below about 0.7 or above about 1.3; inactive means in between.

Test: modulators of brain endothelial barrier permeability, primary screen, cell-based, FITC-avidin fluorescence, HTS (AID 1963498); further: test concentration not given here
Details: actives lie on both sides

Row | Compound | fold change permeability
1 | COC[C@H]1OC(=O)c2coc3c2[C@@]1(C)C1=C(C3=O)C2CCC(=O)[C@@]2(C)C[C@H]1OC(C)=O (stereo partly drawn) | 1.7 (active)
2 | Cc1ccc2c(c1)C1(CCN(CCc3nc(-c4ccccc4)oc3C)CC1)OC(=O)N2 | 1
3 | O=C1C=CC(=O)C=C1 | 1
4 | CN1C[C@H](CNC(=O)OCc2ccccc2)C[C@@H]2c3cccc4c3c(cn4C)C[C@H]21 | 1.4 (active)
5 | CCOC(=O)c1ccc(-c2ccc(OC(=O)N(C)Cc3cccc(-c4ccncc4)c3)cc2)cc1 | 1.2
6 | C=C(C)[C@H]1Cc2c(ccc3c2O[C@@H]2COc4cc(OC)c(OC)cc4[C@@H]2C3=O)O1 | 1.7 (active)
7 | NC(=O)CN1CC(O)CC1=O (stereo not drawn) | 0.8
8 | CP(=O)(O)C1=CCNCC1 | 1.4 (active)
9 | O=[N+]([O-])c1ccc2nc(N3CCNCC3)ccc2c1 | 1
10 | c1ccc(C2CC2)c(OCC2=NCCN2)c1 | 1
11 | CCN1C[C@]2(COC)[C@H](O)C[C@H](OC)[C@]34C1[C@H]([C@H](OC)[C@H]23)[C@]1(OC(C)=O)[C@H]2[C@@H](OC(=O)c3ccccc3)[C@](O)(C[C@H]24)[C@@H](OC)[C@@H]1O | 1
12 | CCCN(CCC)[C@@H]1CCc2cccc(O)c2C1 | 1.2
13 | C[N+]1(C)CCOC(O)(c2ccc(-c3ccc(C4(O)C[N+](C)(C)CCO4)cc3)cc2)C1 (stereo not drawn) | 1.1
14 | CC(C)C[C@H](NP(=O)(O)O[C@@H]1O[C@@H](C)[C@H](O)[C@@H](O)[C@H]1O)C(=O)N[C@@H](Cc1c[nH]c2ccccc12)C(=O)O | 1.4 (active)
15 | CC(C)=CCOc1c2occc2cc2ccc(=O)oc12 | 1.5 (active)
16 | CNc1ccc2oc(C[C@H]3O[C@@]4(CC[C@H]3C)O[C@H]([C@H](C)C(=O)c3ccc[nH]3)[C@H](C)C[C@H]4C)nc2c1C(=O)O | 1.2
17 | CCCN1CCC[C@@H](c2cccc(O)c2)C1 | 1
18 | CC[C@@H](CO)NC(=O)[C@@H]1C=C2c3cccc4c3c(cn4C)C[C@H]2N(C)C1 | 0.7 (active)
